Results from ChEMBL document CHEMBL3988442, “University of Dundee, Small-Polar-MMV Screening Library” (2021).
Out of some 48,000 compounds screened, about 13,000 (27%) showed an effect of 50% or more. This is one part of the list.

Tested on: Wolbachia pipientis
Experiment: Anti-Wolbachia Cell-Based Screen
Assay type: functional
Parameters: scale not given: in the data most compounds retested in dose-response had high values
Conditions: 5 µM

SMILES	Percent Effect
O=C(Nc1cccc(CN2CCOC2=O)c1)N1CCOCC1	-4.373%
O=C(c1ccc(Cl)s1)N1CCCn2nc(CN3CC[C@H](F)C3)cc2C1	0.8139%
O=C1OCCCN1Cc1nc(-c2ccc(N3CCCCC3)cc2)no1	-4.946%
Cc1ccc(C(=O)N2CC3(CCCCC3)c3cc(C(=O)O)ccc32)cn1.O=C(O)C(F)(F)F	-4.08%
Cn1nc(Cn2ccnc2)c2c1CN(C(=O)c1ccoc1)C2.O=C(O)C(F)(F)F	-63.76%
CN(Cc1cccnc1)CC1CC12CCN(c1nncs1)CC2.O=C(O)C(F)(F)F.O=C(O)C(F)(F)F.O=C(O)C(F)(F)F (centres undefined)	10.12%
N#Cc1ccc(Cl)cc1NCC1CCOC1 (centres undefined)	108.5%
COc1cc(N2C[C@H]3CN(C(=O)c4cnccn4)C[C@H]3C2)ncn1	6.779%
Cc1cc(C(F)(F)F)nn1CCCNC(=O)C1CCCO1 (centres undefined)	89.22%
O=C(O)C(F)(F)F.O=C1CC(c2ccccc2)C2(CCN(C(=O)c3ccncc3F)CC2)N1 (centres undefined)	7.558%
Cc1noc([C@@H](C)NCc2ccc(F)cc2)c1C(=O)O.Cl	-4.042%
COc1ccc(C(=O)N2CCC(Oc3ccc(C)cc3)(C(=O)O)CC2)o1	-8.575%
O=C(NCc1ccccc1CN1CCOCC1)c1ccc(Br)cc1F	-0.3449%
Fc1cccc2c1CCC2NCc1ccc(N2CCOCC2)cc1 (centres undefined)	19.23%
O=C1NCC2(CCN(C(=O)c3ccc4c(c3)CCCO4)CC2)O1	9.067%
COCCOC(=O)N1CCN2C[C@@H](CO)[C@H](c3ccccc3)[C@H]2C1	99.06%
Cc1ncsc1C(=O)Nc1ccccn1	113.7%
COc1cc(C)nc(N2CCN(C(=O)c3ccc(Cl)o3)CC2)n1	4.762%
CCN(C(=O)c1cccc2c1OCO2)c1ccc(Br)cn1	-0.9868%
CC(C)(C)n1ncc2c1NC(=O)CC2c1ccccc1 (centres undefined)	1.075%
O=C(CCc1ccc(Br)cc1)NCCc1nnc[nH]1	7.079%
O=C(CCNc1ccc(Br)cn1)NCc1ccncc1	2.511%
CNC(=O)[C@H]1C[C@@H]2CN(S(=O)(=O)c3cccc(F)c3)C[C@@H]2N1C.O=C(O)C(F)(F)F	-6.312%
CCn1ccnc1CN1CCCN(C(=O)c2ccc(C#N)cc2)CC1	-7.951%
Cc1ccccc1-n1cnc(Cl)c1CO	94.22%
COCCNc1nc2c(c(NCCc3cccs3)n1)CCNCC2	23.06%
Cc1cc(C)n(CC(=O)N2CCCCC2CCN(C)C)c(=O)n1 (centres undefined)	101.4%
Cc1nc(-c2ccsc2)ccc1C(=O)NCCN1CCOCC1	-7.078%
COCCN1CCC(CNC(=O)C2(c3ccccc3)CCC2)C1 (centres undefined)	100.1%
